Data: PubChem BioAssay (NCI)
Compounds without any hit were thinned out: in the full panel of roughly 79,000, 15% have a hit. Calls of active or inactive are those of the source. No stated cut-off is given here; in the data, active means growth inhibition above about 70%; inactive means the rest.

Tests used:
[1] = NCI Yeast Anticancer Drug Screen. Data for the rad50 strain (AID 155);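 further: 0% = growth of vehicle-only cultures of the same strain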; details: S. cerevisiae rad50 strain growth inhibition; at 50.0 µM; stronger effect = higher value
How it was run: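 Growth of the mutant yeast was measured after compound exposure and referenced to vehicle-treated cultures.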

[2] = NCI Yeast Anticancer Drug Screen. Data for the mec2-1 strain (AID 157); details: S. cerevisiae mec2-1 strain, at 50.0 µM, stronger effect = higher value
How it was run: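 Cells of the genetically defined mec2-1 yeast strain are incubated with test compound. Inhibition of growth is calculated against vehicle-treated controls.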

[3] = NCI Yeast Anticancer Drug Screen. Data for the sgs1 mgt1 strain (AID 161);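 further: 0% = growth of cultures given vehicle only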; details: S. cerevisiae sgs1 mgt1 strain, at 50.0 µM, stronger effect = higher value
How it was run: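 Genetically altered yeast, compound exposure, growth inhibition relative to vehicle.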

[4] = NCI Yeast Anticancer Drug Screen. Data for the cln2 rad14 strain (AID 165);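 further: 0% = growth equal to vehicle treated cultures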; details: S. cerevisiae cln2 rad14 strain, at 50.0 µM, stronger effect = higher value
How it was run: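 The screen exposed genetically defined yeast (cln2 rad14) to test compounds and scored growth inhibition relative to vehicle-treated controls.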

[5] = NCI Yeast Anticancer Drug Screen. Data for the bub3 strain (AID 167); details: S. cerevisiae bub3 mutant strain, at 50.0 µM, stronger effect = higher value
How it was run: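 Whole-cell yeast assay. The mutant strain was incubated with compounds, and growth inhibition was determined by comparison with vehicle-treated cells.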

[6] = NCI Yeast Anticancer Drug Screen. Data for the mlh1 rad18 strain (AID 175); details: S. cerevisiae mlh1 rad18 strain growth inhibition; at 50.0 µM; stronger effect = higher value
How it was run: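 Compound-treated yeast growth, normalised to vehicle controls. Strain bears defined DNA repair mutations.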

Measured: growth inhibition

CC1=C(C#N)C(C)(C)c2ccccc21
inactive: [1] 19.9% | [2] -10.9% | [3] 1.9% | [4] -25.9% | [5] 10% | [6] -13.2%

CCCNc1nnnn1CCC
inactive: [1] 3.15% | [2] 5.05% | [3] -0.4% | [4] 4.25% | [5] 10.9% | [6] -0.05%

O=S1(=O)C2CCC(C2)C1Cl (stereo unspecified)
inactive: [1] 4.5% | [2] 2.75% | [3] 7.45% | [4] -18.9% | [5] -1.05% | [6] 4.2%

CC1(C)C=C(C(Br)c2cccc(Cl)c2)C(=O)c2ccccc21 (stereo unspecified)
active: [1] 98.3% | [2] 99.6% | [3] 99.8% | [4] 99% | [5] 98.8% | [6] 99.3%

Cc1ccc2nc(N(C)C)cc(N(C)C)c2c1
inactive: [1] -7.1% | [2] 6% | [3] 0.2% | [4] -100% | [5] -4.1% | [6] 7.9%

COC1OC(C(=O)O)C(O)C(O)C1O (stereo unspecified)
inactive: [1] 6.75% | [2] -21.1% | [3] -2.6% | [4] -4% | [5] -17.6% | [6] 8.3%

CC(=O)OCC1OC(n2cc(F)c(=O)[nH]c2=O)C(NC(=O)N(CCCl)N=O)C(OC(C)=O)C1OC(C)=O (stereo unspecified)
inactive: [1] 2.4% | [2] -13.9% | [3] 12.8% | [4] 10.8% | [5] 0.9% | [6] -5.85%

O=C(NNC(=S)NCc1ccccc1)C12CC3CC(CC(C3)C1)C2
inactive: [1] -35.6% | [2] -10.3% | [3] -4.2% | [4] 2.55% | [5] 15.5% | [6] -5.9%

O=C(c1cccs1)c1cccs1
inactive: [1] -6.4% | [2] -12.9% | [3] -17.6% | [4] -67% | [5] 8.3% | [6] -8.45%

O=S(=O)(O)C(O)C(c1ccccc1)c1ccccc1 (stereo unspecified)
inactive: [1] -16.1% | [2] -15.8% | [3] -15.6% | [4] -15.8% | [5] -7.2% | [6] -31.9%

CC(NC(=O)OCC[P+](c1ccccc1)(c1ccccc1)c1ccccc1)C(=O)O (stereo unspecified)
inactive: [1] -14.2% | [2] -4.35% | [3] -11.6% | [4] 3.45% | [5] -27.1% | [6] -55.2%

CCCCCCn1ncc(=O)[nH]c1=O
inactive: [1] 4.2% | [2] -6.7% | [3] 2.75% | [4] -40.8% | [5] 6.6% | [6] 8.9%

C/C(=N\N=C(N)N)c1sc(-c2nc(C)c(/C(C)=N/N=C(N)N)s2)nc1C
inactive: [1] 4.35% | [2] -11.2% | [3] -13.3% | [4] 26.4% | [5] 6.85% | [6] 19.6%

O=c1[nH]c(-c2ccccc2)nc2[nH]ncc12
inactive: [1] -3.2% | [2] -11.3% | [3] 23.1% | [4] 9.45% | [5] -7.4% | [6] 6.15%

O=C1COCCO1
inactive: [1] 2.45% | [2] -8.55% | [3] 6.45% | [4] -14% | [5] -6.55% | [6] -19.5%

O=C1NCC(c2ccccc2)(C2CC2)O1 (stereo unspecified)
inactive: [1] 7.85% | [2] 6.65% | [3] -13.3% | [4] -44.6% | [5] 5.1% | [6] -27.1%

c1ccc(N=C(Nc2ccccc2)N2CCCCC2)cc1
inactive: [1] -20% | [2] -50.4% | [3] -7.9% | [4] 9.85% | [5] 9.35% | [6] -21.6%

CCCCC(CC)CCC(C)=O (stereo unspecified)
inactive: [1] 5.8% | [2] -0.8% | [3] 0.35% | [4] 3.3% | [5] 1.75% | [6] -0.9%

Cc1c(-c2ccc(N)cc2)c(=O)oc2cc(O)ccc12
inactive: [1] -8.65% | [2] -11.1% | [3] -2.2% | [4] 33% | [5] 8.1% | [6] 8.55%

Cc1n[nH]c(=O)n1N1C(=O)c2ccccc2C1=O
inactive: [1] -1.25% | [2] -10.1% | [3] -25.7% | [4] -3.45% | [5] -19.6% | [6] -26.6%

CC(C)(C)C(=O)OCN1CCOCC1
inactive: [1] -10.6% | [2] 10.9% | [3] 0.65% | [4] -47.8% | [5] -9.15% | [6] -10.2%

O=S1(=O)OCCOS(=O)(=O)C1S(=O)(=O)c1ccc2ccccc2c1
inactive: [1] 50.5% | [2] -6.15% | [3] 9.3% | [4] 34.8% | [5] 1.4% | [6] 11.8%

O=C1OC(=O)C2C1C1c3ccccc3C2(Br)c2ccccc21 (stereo unspecified)
inactive: [1] -3.15% | [2] 13.7% | [3] -0.45% | [4] -6.05% | [5] 3.55% | [6] 7.65%

CCc1ccccc1NC(=O)CCl
inactive: [1] 9.15% | [2] 0.3% | [3] -0.35% | [4] 17.6% | [5] -3.1% | [6] 2.75%

Clc1cnc(/N=C/c2ccc(/C=N/c3ncc(Cl)cc3Cl)cc2)c(Cl)c1
inactive: [1] 13% | [2] -21.8% | [3] 6.05% | [4] 10% | [5] -5.8% | [6] 16.4%

O=C1NC2CCC(NC(=O)N1c1ccccc1)C1=C2C1
inactive: [1] -28.6% | [2] -8.85% | [3] -5.7% | [4] -0.8% | [5] -3.4% | [6] -32.1%

CCC1(O)CCCCC1
inactive: [1] -16.4% | [2] -23.4% | [3] -30.1% | [4] -37.9% | [5] -18.6% | [6] -21.7%

O=C(Nc1ccc(Cl)cc1)Oc1ccc(Br)cc1Br
inactive: [1] 10.9% | [2] -3.95% | [3] 10.7% | [4] 4.65% | [5] -2.7% | [6] 13.2%

Cn1c(C(F)(F)F)nc2nc(Cl)c(Cl)nc21
inactive: [1] 16.6% | [2] 0.05% | [3] 20.7% | [4] 21.2% | [5] -32% | [6] 46%

Cn1c(=O)n2c(-c3ccccc3)c(-c3ccccc3)n2c1=O
inactive: [1] 6.85% | [2] -19.6% | [3] -23.8% | [4] 0.5% | [5] -25.9% | [6] -28.9%

NC(=O)N/N=C/C(/C=N/NC(N)=O)[N+](=O)[O-]
inactive: [1] -3.8% | [2] -7.4% | [3] -10.3% | [4] -1.75% | [5] -14.6% | [6] 6.8%

NC(CCCCN=Cc1nc(-c2ccccc2)oc1O)C(=O)O (stereo unspecified)
inactive: [1] -33.6% | [2] -52.3% | [3] -50.6% | [4] 21.4% | [5] -27.7% | [6] -47.5%

COc1nc(NC2OC(COC(C)=O)C(OC(C)=O)C(OC(C)=O)C2OC(C)=O)c(-c2csc(N)n2)c(=O)n1C (stereo unspecified)
inactive: [1] -6.6% | [2] -26.2% | [3] -18.8% | [4] 4.35% | [5] -11.3% | [6] -4.55%

CCN=C(N(CC)CC)N(CC)CC
inactive: [1] -12.1% | [2] 10.2% | [3] 2.95% | [4] -24.4% | [5] 62.7% | [6] 4.3%

CC/C(=C\c1ccccc1O)c1ccncc1
inactive: [1] 2.2% | [2] -8.5% | [3] 2.5% | [4] 1.85% | [5] 23.1% | [6] -0.65%

S=C(S)N1CCN(c2ccc(Cl)c(Cl)c2)CC1
inactive: [1] 4% | [2] -1.65% | [3] 20.9% | [4] 2.95% | [5] 8.1% | [6] 57.6%

N#C/C(=C\NC(=S)C(N)=S)C(=O)c1ccc2ccccc2c1
inactive: [1] 40.4% | [2] 30.3% | [3] 40.5% | [4] 33.5% | [5] 24.3% | [6] 50.9%

CCC1CN2N=Cc3ccccc3C2=N1 (stereo unspecified)
inactive: [1] -13.7% | [2] 5.35% | [3] -5% | [4] -43.5% | [5] -22.7% | [6] -15.8%

c1cc(Cc2ccsc2)cs1
inactive: [1] -8.2% | [2] 4.1% | [3] -4.5% | [4] -7.1% | [5] -11.7% | [6] -10.8%

Nc1ccc(N2N=C(N3CCCC3)CC2=O)cc1
inactive: [1] -26.6% | [2] -48.8% | [3] -10.8% | [4] 1.2% | [5] -12.7% | [6] -23.4%

C=CCCN=C(SC)SC
inactive: [1] 3.8% | [2] 20.9% | [3] 16.2% | [4] -11.1% | [5] -0.9% | [6] 4.4%
